Screening data as filed in PubChem BioAssay.
KB-V1 MDR tox = kills drug-selected multidrug resistant KB-V1 cells. KB-V1 MDR cells viability, CellTiter-Glo, 72 h. Potency, µM (titrated, usually from 46.1 µM), hits mostly cytotoxic. actives 3.4% (n = 400,000); further: nearly all actives have a fitted effect of over 60% in size
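KB-V1 MDR subline cells in DMEM (phenol-red free, 10% FBS) exposed to compounds in qHTS concentration series for 72 h at 37 degrees C. Viability read by CellTiter-Glo luminescence; concentration-effect curves fitted after normalization and correction.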
TDP1 cell CPT = DT40-hTDP1 cell growth loss with CPT. chicken DT40 Tdp1-/-;hTDP1 cells + 20 nM CPT, ATP luminescence, 48 h. Potency, µM (top dose mostly 46.2 µM), without a hit: at the highest dose activity change, negative = growth inhibition, actives largely listed as inhibitors. actives 12% (n = 420,000); further: nearly all actives have a fitted effect of over 55% in size
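Chicken DT40 Tdp1-/- cells stably complemented with human TDP1 were seeded at 400 cells/well in medium containing 20 nM camptothecin, exposed to pin-transferred compounds, and grown at 37 °C for at least 48 hr. Viability was read as ATP luminescence.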
HT1080 IDH1KD tx = toxicity to HT-1080 IDH1 knockdown cells (counter line). HT-1080 IDH1 knockdown viability, ATP luminescence, 48 h. Potency, µM (top dose mostly 46.1 µM), for inactives: top-dose activity, negative = toxicity, most hits filed as cytotoxic. actives 2% (n = 360,000);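 further: 0% = DMSO wells and -100% = cell-free medium wells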
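In this qHTS, HT-1080 cells depleted of IDH1 are exposed for 48 h at 37 °C to compound titrations. Toxicity is scored from CellTiter-Glo luminescence, with DMSO as full viability and medium alone as none.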
KB-3-1 cytotox = KB-3-1 parental cell cytotoxicity; actives 1.4% (n = 400,000); Potency, µM (titrated, usually from 46.1 µM), actives largely listed as cytotoxic; KB-3-1 viability, CellTiter-Glo ATP luminescence, 72 h; AID 1347075; further: nearly all actives have a fitted effect of over 60% in size
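Here the drug-naive KB-3-1 line serves as comparator for MDR sub-line selectivity; cells received compound titrations, 72 h at 37 °C, then CellTiter-Glo readout.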
HT1080NT lethal = kills 2HG-producing HT-1080-NT fibrosarcoma cells | actives 1.6% (n = 360,000) | HT-1080-NT fibrosarcoma viability, CellTiter-Glo ATP luminescence, 48 h | Potency, µM (doses to about 46.1 µM), for inactives: at the highest dose activity, negative = less viability, actives largely listed as cytotoxic;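 further: NT is the 2HG producing partner of a matched IDH1 knockdown line; 0% = DMSO-treated cells and -100% = media-only wells without cells; nearly all actives have a fitted effect of over 55% in size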
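Toxicity toward the 2HG-producing NT line was scored as %Activity, normalised to DMSO and no-cell wells, from CellTiter-Glo luminescence after 48 hours' treatment.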
TDP1 cell noCPT = qHTS for Inhibitors of human tyrosyl-DNA phosphodiesterase 1 (TDP1): qHTS in cells in absence of CPT; actives 15% (n = 420,000); Potency, µM (top dose mostly 46.2 µM), without a hit: top-dose activity change, negative = growth inhibition, hits mostly inhibitors; DT40 Tdp1-/- hTDP1 cells, no CPT, ATP luminescence, 48 h; further: nearly all actives have a fitted effect of over 55% in size
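A cellular qHTS used chicken DT40 cells lacking endogenous Tdp1 but carrying stably transfected human TDP1. Compounds were applied without camptothecin, and cell growth kinetics were judged by ATP-dependent luminescence after ≥48 hr.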
Active calls of the source: *; i = inactive; ? = inconclusive; nt = no result shown; ! = a repeat was not active; [ ] = another dose, or the depositor's remark. Most compounds without a hit are left out; they make up all but 19% or so of the library. The call rests on the fitted dose curve; in most records, active means well fitted curve in the direction sought with a large enough effect; inconclusive means small, poorly fitted or top-dose-only effect, or another doubt; inactive means no such curve, though single readings can be large; an effect the other way counts as inactive or inconclusive. Unless noted, on the % scale 0 is the no-effect control and ±100 the full control effect; potency means the concentration at half of the fitted maximal effect.

SMILES	KB-V1 MDR tox	TDP1 cell CPT	HT1080 IDH1KD tx	KB-3-1 cytotox	HT1080NT lethal	TDP1 cell noCPT
CCOC(=O)c1cccc(Nc2nc(C(=O)OCC)nc3ccccc23)c1	?	4.1µM*	nt	i	nt	3.3µM*
CSc1nc(-c2ccccc2)c(-c2ccccc2)[nH]1	12µM*	-17%	-17%	?	-10%	?
CN1/C(=C\C(=S)Nc2ccccc2)C(C)(C)c2ccccc21	i	10µM*	-2%	?	?	2.1µM*
COc1ccc(CCNC(=O)Cn2c([N+](=O)[O-])cnc2C)cc1OC	i	5%	25%	i	24%	0%
CS(=O)(=O)N1CCN(c2ccc(NC(=O)c3ccc(-c4ccc(Cl)cc4)o3)cc2)CC1	i	?	-14%	i	-29%	?
CN(C)S(=O)(=O)c1cccc(C(=O)C2=C3SC=C(c4ccccc4)N3CC2)c1	?	?	-18%	i	-14%	23µM*
CC(NC(=O)c1ccco1)c1nnc2n1CCN(Cc1ccc(N3CCCC3)cc1)CC2 (configuration not stated)	nt	-4%[9.04 µM]	nt	nt	nt	-18%
COc1ccc(CCNC(=O)c2ccc(Cl)c(S(=O)(=O)N3CCCC3)c2)cc1	i	18µM*	-27%	i	0%	23µM*
Cc1ccc(C(=O)N/C(=C/c2cccs2)C(=O)N2CCCCCC2)cc1	i	-3%	-1%	i	2%	-8%
CCCCOc1ccc(C(=O)N/C(=C\c2ccc(Br)cc2)C(=O)NC2CCCCC2)cc1	i	5.2µM*	nt	i	nt	?
CCc1c(C)nc2cc(-c3ccccc3)[nH]n2c1=O	i	8.2µM*	1%	i	-10%	12µM*
O=C(NCCc1c[nH]c2ccccc12)C(=O)NCC1OCCN1S(=O)(=O)c1cc(F)ccc1F (configuration not stated)	?	?	-29%	i	-13%	?
COC(=O)c1cc2sc(Cl)cc2n1Cc1nc(-c2ccccc2F)oc1C	i	-20%	nt	i	nt	-12%
COc1ccc(NC(=O)CN(C)C(=O)/C=C/c2cn(-c3ccccc3)nc2-c2cccs2)cc1	i	?	-8%	i	-1%	18µM*
COc1cccc(C(C)N(C)Cc2nc(-c3ccoc3)oc2C)c1 (configuration not stated)	i	5%	12%	i	13%	-15%
O=C([C@@H]1CC=C[C@@H]2CCN(C3CCCCC3)C(=O)[C@@H]21)N1CCN(c2ccccc2)CC1	?	?	13%	i	0%	?
COc1ccccc1C(CCNS(=O)(=O)c1ccc(C)cc1)c1ccco1 (configuration not stated)	?	?	1%	i	-6%	?
Cc1ccc(Cl)cc1Nc1nn2c(=O)c3ccc(C(=O)NC4CCC(C)CC4)cc3nc2s1 (configuration not stated)	i	-27%	nt	i	nt	?
c1ccc(COc2ccc(-c3cc4nc(NCCCn5ccnc5)ccn4n3)cc2)cc1	i	23µM*	?	i	?	16µM*
COc1ccc(C2=C(C)C(=O)N(Cc3ccc(C(=O)Nc4cc(C)ccc4C)cc3)S2(=O)=O)cc1	i	18µM*	nt	i	nt	10µM*
O=C(CSc1n[nH]c(-c2ccccn2)n1)Nc1ccccc1	i	23µM*	21µM*	?	?	?
CN1CCN(c2ccc(CNC(=O)C3(C)Cc4c(-c5ccc6c(c5)OCO6)ccnc4O3)cc2)CC1 (configuration not stated)	i	?	-13%	i	?	15µM*
Cc1nn2c(NCCCn3ccnc3)cc(C(C)C)nc2c1-c1ccccc1	?	?	?	i	15µM*	?
COC(=O)C1=C(C)N(Cc2ccccc2)C(=O)N[C@H]1c1ccc(Br)cc1	i	2%	-6%	i	-9%	7%
CC(C)CNC(=O)C1CCN(Cc2ccc(OCc3ccccc3)cc2)CC1	?	?	-13%	i	-12%	?
SMILES	KB-V1 MDR tox	TDP1 cell CPT	HT1080 IDH1KD tx	KB-3-1 cytotox	HT1080NT lethal	TDP1 cell noCPT
COc1ccc(SC[C@H](C)CN2CC[C@H](O)CCC2=O)cc1	i	?	nt	i	nt	-17%
CCOc1ccc(Cl)cc1-c1cc(C(=O)NCc2cc(C(F)(F)F)cc(C(F)(F)F)c2)[nH]n1	?	23µM*	?	?	?	?
CCO[C@@H]1OC(C(=O)NC2CC2)=C[C@H](C(C)(C)C)[C@H]1CCCO	i	8%	8%	i	3%	-3%
Cc1ccc(C(=O)CSc2nc(C)cc(C)c2C(N)=O)cc1	16µM*	?	?	i	?	?
Cc1cc(C(=O)NCc2ccccc2C)c2c(C)nn(-c3cccc(F)c3)c2n1	i	?	nt	i	nt	?
CCN(CC)c1ccc(-c2nnc(SCC(=O)NCc3ccco3)n2CC)cc1	i	?	nt	i	nt	?
Cc1ccc(Cn2c(/C=C/c3ccco3)nc3ccccc32)cc1	?	?	?	i	-1%	15µM*
O=C(CCC(=O)N1Cc2ccccc2Oc2ncccc21)Nc1ccc(Cl)cc1	i	?	nt	i	nt	?
Cc1ccc(-c2nnc(SCC(=O)NC(C)(C)C)nc2-c2ccc(C)cc2)cc1	i	29µM*	nt	i	nt	?
CCOC(=O)c1c(-c2ccccc2)oc2ccc(NS(=O)(=O)c3ccc(OC)cc3)cc12	nt	4.6µM*	nt	nt	nt	3.3µM*
O=C(Nc1ccccc1)Nc1nc(-c2ccc(F)c(F)c2)cs1	i	5.8µM*	-2%	i	-12%	2.9µM*
Nc1nc(N)c2c(n1)CCCC2	i	-15%	4%	i	5%	0%
